Screens as filed in PubChem BioAssay.
D3 antag = D3 dopamine receptor (human) antagonism; P35462; D3R cells, DiscoveRx beta-arrestin luminescence, antagonist mode; active compounds read low; max response, negative = inhibition, %; hit rate 2.5% among 360,000; in the data active means max response below about -50%; inconclusive means no clear call, values can overlap the other calls; further: on the % scale 0 is the no-effect control and ±100 the full control effect
Target sequence (P35462 whole entry, looked up): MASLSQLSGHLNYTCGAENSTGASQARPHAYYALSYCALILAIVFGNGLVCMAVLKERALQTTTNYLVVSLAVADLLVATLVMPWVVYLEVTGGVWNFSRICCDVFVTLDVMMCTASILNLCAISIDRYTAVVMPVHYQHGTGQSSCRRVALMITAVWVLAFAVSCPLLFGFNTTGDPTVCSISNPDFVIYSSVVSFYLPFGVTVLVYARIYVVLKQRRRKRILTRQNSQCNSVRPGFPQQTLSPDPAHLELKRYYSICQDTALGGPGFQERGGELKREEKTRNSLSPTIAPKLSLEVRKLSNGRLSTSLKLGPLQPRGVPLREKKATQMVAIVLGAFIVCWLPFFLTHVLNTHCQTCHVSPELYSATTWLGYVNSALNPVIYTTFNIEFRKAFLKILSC
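Cells expressing the human receptor were seeded at 1500 cells/well, incubated overnight at 37 degrees C in 5% CO2, then exposed to library compounds with dopamine controls for 90 minutes at 37 degrees C before luminescent detection.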
MCF10A rerep = DNA re-replication induction in MCF 10a cells. AID 624296. MCF 10A DNA re-replication, Hoechst nuclear intensity, 48 h. hit rate 2.9% among 350,000. Potency, µM (highest dose often 46.1 µM), inactives show top-dose activity, positive = re-replication, most hits filed as activators; further: potency means the concentration at half of the fitted maximal effect; % of control where 0% means no effect; nearly all actives have a fitted effect of over 50% in size
KB-3-1 cytotox = kills parental KB-3-1 adenocarcinoma cells; KB-3-1 viability, CellTiter-Glo ATP luminescence, 72 h; Potency, µM (highest dose often 46.1 µM), most hits filed as cytotoxic; hit rate 1.4% among 400,000; AID 1347075; further: potency means the concentration at half of the fitted maximal effect; on the % scale 0 is the no-effect control and ±100 the full control effect; nearly all actives have a fitted effect of over 60% in size
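KB-3-1 parental drug-naive adenocarcinoma cells in DMEM/10% FBS, incubated 72 h at 37 C with pin-transferred compounds across a concentration series. Viability by CellTiter-Glo luminescence; concentration-response curves fitted after normalization.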
KB-V1 cytotox = kills drug-selected multidrug resistant KB-V1 cells. KB-V1 MDR cells viability, CellTiter-Glo, 72 h. Potency, µM (titrated, usually from 46.1 µM), hits mostly cytotoxic. hit rate 3.4% among 400,000. AID 1347076; further: potency means the concentration at half of the fitted maximal effect; on the % scale 0 is the no-effect control and ±100 the full control effect; nearly all actives have a fitted effect of over 60% in size
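qHTS viability screen in drug-selected KB-V1 MDR cells: 72 h compound treatment at 37 degrees C, ATP luminescence end point.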
SW480 rereplic = inducers of DNA re-replication in SW480 colon cancer cells. Potency, µM (doses to about 46.1 µM), without a hit: top-dose re-replication activation, usual class: activators. hit rate 1.8% among 340,000. SW480 DNA re-replication, Hoechst DNA content imaging, 48 h; further: potency means the concentration at half of the fitted maximal effect; % of control where 0% means no effect; nearly all actives have a fitted effect of over 55% in size
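Readout is total intensity of Hoechst-stained nuclei, excited at 405 nm and collected at 500-530 nm. Compound treatment lasted 48 hr at 37 C in 5% CO2 before staining.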
DRD3 agonist = agonists of human D3 dopamine receptor. D3R DiscoveRx beta-arrestin cells, luminescence, 90 min. AID 652048. hit rate 0.58% among 410,000. max activation, %; in the data active means max activation above about 30%; further: 0% is about no effect
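Agonist mode: compounds and dopamine controls were applied to plated cells for 90 min at 37 degrees C after an overnight attachment at 1500 cells/well. Luminescent read-out followed 30 - 60 minutes at room temperature with DiscoveRx detection reagent.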
* marks the source's active call; other numbers are inactive results; i = inactive; ? = inconclusive; . = no result shown; [ ] = another dose, or the depositor's remark. In the library only some 8.9% were active in any assay of this set; here they are far more common. Unless noted, the call rests on the fitted dose curve; in most records, active means well fitted curve in the direction sought with a large enough effect; inconclusive means small, poorly fitted or top-dose-only effect, or another doubt; inactive means no such curve, though single readings can be large; an effect the other way counts as inactive or inconclusive.

SMILES	D3 antag	MCF10A rerep	KB-3-1 cytotox	KB-V1 cytotox	SW480 rereplic	DRD3 agonist
Cc1ccc2c(c1)C(c1ccc(F)cc1)N(C(=O)c1ccc(S(=O)(=O)N3CCCCC3)cc1)CC(=O)N2 (stereo not drawn)	.	.	i	?	.	-5.4
Cc1ccc(CN(C)C(=O)CSc2nnc3n2CCCCC3)c(C)c1	2.0	11.1%	i	14.6µM*	-1.8%	-3.5
CC(=O)Nc1cccc(C(=O)OC(C)C(=O)Nc2ccc(S(=O)(=O)N3CCCC3)cc2)c1 (stereo not drawn)	33.1	7.6%	i	i	-9.2%	2.8
COc1cccc(-c2cc(C(=O)Nc3nc4ccccc4s3)c3ccccc3n2)c1	-59.0*	1.1%	i	20.6µM*	4.5%	-28.9
CO[C@@]1(NC(=O)CSC[C@@H](N)C(=O)O)C(=O)N2C(C(=O)O)=C(CSc3nnnn3C)CS[C@@H]21	.	.	.	.	.	-25.5
COc1ccccc1NC(=O)CSc1nnc(-c2ccccc2C)o1	.	.	i	i	.	-0.7
O=Cc1cc2c(cc1[B-](F)(F)F)OCO2	-9.0	-52.3%	i	i	16.4µM*	-14.2
CCOc1ccc(CNC(=O)c2ccc3c(c2)nc2n3CCC(C)C2)cc1OC (stereo not drawn)	.	.	.	.	.	-4.3
O=C(C1=C(O)C(=O)N(CCN2CCOCC2)C1c1ccc(Br)cc1)c1cc2ccccc2o1 (stereo not drawn)	-2.4	-6.8%	i	i	-4.2%	-3.9
CN1CCN(C(=O)c2ccc(Oc3ccc([N+](=O)[O-])cc3)cc2)CC1	0.0	15.6%	i	?	-0.3%	-5.1
O=C(Cn1c(SCC(=O)N2CCc3ccccc3C2)nc2ccccc21)NC1CCCC1	-18.7	11.9%	i	i	-0.6%	-2.0
Cc1ccc(Nc2nc(N)nc(CN3CCN(c4ccccc4)CC3)n2)cc1Cl	-7.1	18.4µM*	i	16.4µM*	10.0%	-1.2
CC(/C=N\NC(=O)Cn1c(C)nc2ccccc21)=C\c1ccccc1	-8.1	14.6%	18.4µM*	?	-0.8%	-6.1
Nc1c(C(=O)NC2CCCC2)c2nc3ccccc3nc2n1N	-3.0	?	i	i	1.8%	-1.3
Cn1cc(-c2cc3n(n2)CCC(=O)N3CCCC(=O)NCc2ccccc2)c2ccccc21	.	.	i	i	.	-17.2
O=C(Nc1ccc([N+](=O)[O-])cc1)Nc1nc(-c2ccc(Cl)s2)cs1	-22.5	2.91µM*	2.91µM*	?	-45.4%	-6.3
CN(C)CCN(Cc1ccccc1)C(=O)c1[nH]c(C(F)(F)F)nc1-c1ccccc1	0.0	.	i	i	.	38.6*
O=C(c1cccc(F)c1)N1CCC(N2CCCCCC2)CC1	-73.6*	4.2%	i	i	-6.8%	2.9
COc1cc(Cl)c(CNC[C@H]2O[C@@H](n3cnc(C(N)=O)n3)[C@H](O)[C@@H]2O)c(Cl)c1O	40.5	-0.1%	i	i	0.1%	1.7
CCc1ccc(N2C(=O)CSC23C(=O)N(Cc2ccc(C)cc2)c2ccccc23)cc1 (stereo not drawn)	.	.	?	11.6µM*	.	-16.4
CCc1cccc(C)c1NC(=O)CN1C(=O)c2c(c3ccccc3n2C)C1c1ccc(OC)cc1 (stereo not drawn)	.	.	i	i	.	-8.1
O=C(CSC1=Nc2ccccc2C2=NC(Cc3ccccc3)C(=O)N12)Nc1ccccc1F (stereo not drawn)	.	.	i	i	.	-11.5
CCN(CC)CCCNC(=O)Cn1c(-c2cccs2)cc2cc(Cl)ccc21	.	.	i	i	.	-12.8
CN(CC(=O)Nc1ccc(F)c(F)c1F)C(=O)CCCSc1nc2ccccc2[nH]1	-7.4	-0.9%	i	?	1.9%	-4.8
CC1CCN(CC(=O)N2CCc3ccccc32)CC1	-57.6*	-6.3%	i	i	-0.6%	0.4
SMILES	D3 antag	MCF10A rerep	KB-3-1 cytotox	KB-V1 cytotox	SW480 rereplic	DRD3 agonist
CCC(C)Sc1c(C(C)C)cnc2c1c(=O)n(C)c(=O)n2C (stereo not drawn)	.	.	.	.	.	-12.9
O=C(Nc1ncc([N+](=O)[O-])s1)c1ccc2c(c1)OCO2	-0.4	-2.8%	23.1µM*	?	8.1%	0.2
O=c1n(Cc2ccc(F)cc2)c2ccccc2c2nc(-c3ccccc3)nn12	.	.	.	.	.	5.3
c1ccc2nc(-c3nc4ccccc4o3)ccc2c1	?	-14.5%	11.2µM*	i	1.3%	0.0
Cc1ccc(NC(=O)CCN2CCN(C/C=C/c3ccccc3)CC2)cc1	-52.9*	?	i	i	?	-7.1
O=S(=O)(c1ccc(F)cc1)c1nc(-c2ccccc2)oc1N1CCOCC1	4.8	-2.1%	i	?	-3.3%	1.4
Oc1ccccc1N1CCN(Cc2ncc(-c3ccccc3)o2)CC1	-57.9*	-1.6%	i	i	-2.8%	-6.0
COc1cc(NC(=O)c2cccs2)c(OC)cc1NC(=O)CCC(=O)Nc1ccc2ncccc2c1	22.3	20.6µM*	i	i	?	6.6
COc1ccc(C2NC(=O)N(C)C3=C2C(=O)N(c2ccc(F)cc2)C3)cc1 (stereo not drawn)	.	.	i	i	.	0.0
CC(C)N1C(=O)NC2(c3ccccc3)N(C)C(=O)N(C)C12c1ccccc1 (stereo not drawn)	2.4	-2.7%	i	i	16.6%	2.4
Cc1cc(C=O)c(C)n1-c1ccc2c(c1)OCO2	-5.2	1.2%	i	i	-1.2%	1.0
Cc1nc2ccc(S(=O)(=O)Nc3ccc(-c4nc5cccnc5s4)cc3)cc2s1	-19.1	6.51µM*	i	i	14.3%	-1.7
COc1ccc(-c2cc(C(F)(F)F)nc(S(=O)(=O)CCCC(=O)Nc3cc(C)on3)n2)cc1OC	?	3.66µM*	i	i	?	-10.3
CCOC(=O)C1=C(C)C(c2ccccc2OC)NC(=O)N1 (stereo not drawn)	?	?	i	i	1.0%	-4.7
COc1ccc2nc(SCC(=O)O)nc(C)c2c1	3.5	-0.8%	i	i	-10.9%[9.22 µM]	1.2
Cc1cc(=O)oc2c1ccc1oc(/C(=N/O)c3ccccc3)c(C)c12	?	?	?	20.6µM*	-5.8%	-0.6
O=C1CC2(CCCCC2)CC(=O)N1CCc1ccccc1	1.3	11.8%	i	i	1.2%	6.2
O=C(NC1CCCCC1)C(c1cccnc1)N(C(=O)CCl)c1ccc(F)cc1 (stereo not drawn)	-1.6	18.4µM*	i	16.4µM*	2.06µM*	-1.3
N#C/C(=C1\SCC(c2ccccc2Cl)S1)n1ccnc1 (stereo not drawn)	.	.	.	.	.	9.8
N=c1n(Cc2ccccc2)c2ccccc2n1Cc1ccccc1	-0.3	?	?	18.4µM*	23.1µM*	2.3
